Results: PubChem BioAssay AID2544 (Sanford-Burnham Center for Chemical Genomics, 2010)
The campaign covered roughly 330,000 compounds. About 390 (0.12%) were called active. For the sample, actives were picked, then their nearest neighbours and some compounds at random. Values without a mark were called inactive.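 The calls were made as follows: active = inhibition reaching a set limit with compound at 10 µM in the primary screen (cut at about 35% in these data); inactive = the rest.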

These molecules were tested against Intestinal-type alkaline phosphatase (Homo sapiens) (UniProt P09923) (assay: blockers of intestinal alkaline phosphatase activity – biochemical, luminescence, uHTS, primary screen (AID 2544;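 also: plate controls were DMSO wells with enzyme for no effect and no-enzyme buffer wells for full effect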)). Settings: purified IAP, CDP-Star luminescence, 30 min; at 10 µM; hits give high values.
Sequence of Intestinal-type alkaline phosphatase (Homo sapiens) (P09923 whole entry, looked up): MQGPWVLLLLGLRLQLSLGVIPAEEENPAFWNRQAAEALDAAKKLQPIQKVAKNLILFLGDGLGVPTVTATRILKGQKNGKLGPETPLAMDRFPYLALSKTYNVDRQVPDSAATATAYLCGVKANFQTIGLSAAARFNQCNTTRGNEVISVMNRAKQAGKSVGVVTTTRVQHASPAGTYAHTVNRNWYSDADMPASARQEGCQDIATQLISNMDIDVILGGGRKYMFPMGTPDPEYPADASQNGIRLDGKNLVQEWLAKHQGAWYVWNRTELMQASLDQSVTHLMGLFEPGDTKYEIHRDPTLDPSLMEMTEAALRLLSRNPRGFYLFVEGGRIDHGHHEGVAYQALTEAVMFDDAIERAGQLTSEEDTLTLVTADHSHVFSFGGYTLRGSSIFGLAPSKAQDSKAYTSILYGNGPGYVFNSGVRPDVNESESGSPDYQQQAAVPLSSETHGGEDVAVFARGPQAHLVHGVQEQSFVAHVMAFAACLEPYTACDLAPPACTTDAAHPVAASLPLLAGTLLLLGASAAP

SMILES | inhibition
CC(Sc1cccc[n+]1[O-])C(=O)Nc1cccc(S(=O)(=O)N2CCOCC2)c1 (centres undefined) | -16.4%
CC(=NCc1ccc2c(c1)OCO2)C1=C(O)c2ccccc2C1=O | 82.2% (active)
Cc1cc(Cl)c2oc(C(=O)N3CCC(O)(c4ccccc4)CC3)c(C)c2c1 | -10.6%
N#C/C(=C\c1ccc(O)c(O)c1)C(=O)NCc1ccccc1 | 37.4% (active)
Cc1ccc2c(c1)nnc1nnc(SCC(=O)O)n12 | 36.1% (active)
CCOC(=O)COc1cc(OCC(=O)OCC)c2c(=O)cc(-c3ccccc3)oc2c1 | -22.1%
COc1ccc(CCOC2OC(CO)C(OC(=O)/C=C/c3ccc(O)c(OC)c3)C(O[C@H]3O[C@@H](C)[C@H](O)[C@@H](O)[C@H]3O)C2O)cc1O (some centres undefined) | 4.7%
Cc1cccc(-n2c(O)c(C=Nc3ccccc3N)c(=O)[nH]c2=O)c1 | 14.1%
COc1ccccc1C(=O)NCCC(=O)NN1C(=O)NC2(CCCCC2)C1=O | 14.4%
CC(C)(C)c1ccc(SCCc2ccncc2)cc1 | -36.5%
CCOC(=O)c1ccc(NC(=S)Nc2cc(C)cc(C)n2)cc1 | -2%
CCCc1ccc(C(=O)[C@@H]2[C@@H](C(C)=O)N3c4ccc(F)cc4C=C[C@@H]3[C@@]23C(=O)Nc2ccccc23)cc1 | 0%
CC(=O)Nc1ccc(S(=O)(=O)N2CCN(S(=O)(=O)c3cccs3)CC2)cc1 | 1.1%
CCn1c(C)nc2c1C(=O)c1ccccc1C2=O | 1.5%
CC(NCCc1ccc(S(N)(=O)=O)cc1)C(=O)NCc1ccccc1 (centres undefined) | 8.3%
CCOC(=O)c1[nH]cnc1C(=O)NC1CCCCC1 | -28.7%
Cc1ccc(-n2c(C)nnc2SCC(=O)NC2CC2)cc1 | -12.6%
CCC(C)C(=O)Nc1ccccc1N1CCN(c2ccc(F)cc2)CC1 (centres undefined) | 42.4% (active)
CCc1ccccc1NC(=S)N(CCN1CCCCCC1)Cc1ccco1 | -3.8%
CCc1ccc(NC(=O)NC(C)c2ccc3c(c2)OCO3)cc1 (centres undefined) | -18.5%

SMILES | inhibition
Cc1ccn2c(=O)c(C(=O)NCCC3=CCCCC3)c(O)nc2c1 | 6.8%
COc1ccc(C2=Nc3cc(C)ccc3OC2)cc1 | 41.5% (active)
O=c1c(/C=N/O)coc2ccc(Cl)cc12 | 54.1% (active)
CC(=O)c1ccc(S(=O)(=O)Nc2ccc(-c3ccc4nncn4n3)cc2)cc1 | -1.5%
N#Cc1c(-c2ccc(F)cc2)cc(C2CC2)nc1SCC(=O)c1cccs1 | 10.2%
CN1C=CC=C/C1=C1\SC(=S)N(Cc2ccccc2)C1=O | -4.6%
Nc1nnc(SCC(=O)NCC(=O)Nc2ccc(F)c(F)c2F)s1 | -11.7%
CC(=O)c1ccc(NC(=O)C2CCCN2S(=O)(=O)c2cccs2)cc1 (centres undefined) | 37.2% (active)
COc1ccc2c(c1OC)C(=O)N(c1ccc(O)cc1)C2 | -4.8%
CCCCC(=O)Nc1ccccc1N1CCN(c2ccc(F)cc2)CC1 | -6.3%
O=C1N(c2ccc(Cl)cc2)C(c2ccc(Cl)cc2)N2CCCN12 (centres undefined) | 0.2%
Cc1ccc(C(=O)N(CC(=O)NC2CCCC2)c2ccc(F)cc2)s1 | -20.5%
COc1nnc(-c2ccc(C)c(S(=O)(=O)N(C)C)c2)c2ccccc12 | 1.6%
COc1cccc(CNC(=O)C2CC(=O)N(C3CCCCCCC3)C2)c1 (centres undefined) | -15%
O=c1[nH]c(/C=C\c2cccc(C(F)(F)F)c2)nc(O)c1[N+](=O)[O-] | -10.6%
Cc1cc(N)n2nc(-c3ccc(C(C)(C)C)cc3)cc2n1 | -9%
COc1ccc(CNC(=O)c2c[nH]c3c(OC)cc(OC)cc3c2=O)cc1 | -24.3%
C=CCn1c(=S)sc2c(=O)[nH]c(C)nc21 | -10.3%
O=C(O)C1=CCCN(CCON=C(c2ccccc2)c2ccccc2)C1 | -0.4%
COc1ccc2c(c1OC)C(=O)N(c1ncn[nH]1)C2 | 39.6% (active)

SMILES | inhibition
CC(C)(C)C(=O)N(Cc1ccccc1)c1ccccn1 | -10.9%
Oc1ccc(CNc2ccccc2O)cc1 | -0.8%
CCOc1nnc(C)c2c(C)n(-c3cccc(Cl)c3)nc12 | -4.1%
COc1ccc(-c2cn3ccc(C)cc3n2)cc1 | -3.2%
Cc1sc2ncn(CC(=O)NCCN(C)C)c(=O)c2c1S(=O)(=O)N1CCC(C)CC1 | 10.2%
O=C(CCN1C(=O)c2ccccc2C1=O)NCCN1CCOCC1 | -14.9%
CC1C(=O)C(C)C(c2ccc(O)cc2)NC1c1ccc(O)cc1 (centres undefined) | 4.6%
COC(=O)C(C)Sc1ccc2nnc(-c3cccc(F)c3)n2n1 (centres undefined) | -8.4%
COC(=O)NNC(=O)C1CCC(C)CC1 (centres undefined) | -0.3%
COc1ccc(Nc2cc(=O)n(-c3ccccc3)c3c2c(=O)n(C)c(=O)n3C)cc1 | 3.3%
Cc1cc(-c2nnc(SCC(=O)Nc3ccc(F)cc3)n2N)n[nH]1 | -8.7%
Cc1ccc(N=C2SCCCN2C(=O)c2cccc(N3C(=O)CCC3=O)c2)cc1Cl | -21.5%
Cc1cc(NC(=O)C(C)N2C(=O)c3ccccc3S2(=O)=O)no1 (centres undefined) | -15.1%
Cc1csc(NC(=O)CSc2nc(=O)n(CCCN(C)C)c3c2CCC3)n1 | 6.4%
COc1ccc(N2CCN(C(=O)COC(=O)c3cccc(S(=O)(=O)Nc4ccccc4OC)c3)CC2)cc1 | 9.2%
CCN(CC(=O)NCc1ccc(Cl)cc1)C(=O)c1c(C)noc1C | -14.3%
Cn1cnnc1Sc1ccc(S(C)(=O)=O)cc1[N+](=O)[O-] | -11.6%
C[N+]1(CCNC(=O)/C=N/O)CCCCC1 | -34.9%
Cc1ccc(N(CC(=O)NCC2CCCO2)C(=O)CNS(=O)(=O)c2ccc(Cl)cc2)cc1 (centres undefined) | 6.2%
